Screens: PubChem, University of Kansas High Throughput Screening Laboratory
mHTT-CaM PPI inh – disrupts binding of mutant huntingtin to calmodulin; P42858; AlphaScreen His-mHTT/GST-CaM binding, luminescence; inhibition, % at 15 µM; 190,000 compounds, 3.6% hits; AID 1671202;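 also: 0% = both proteins with DMSO and 100% = one protein alone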
Pf apPOL inh – Pf-apPOL DNA polymerase inhibition; inhibition, % at 10 µM; 210,000 compounds, 0.25% hits; AID 1794808; Recombinant Pf-apPOL, molecular beacon fluorescence, 1.5 h
* marks the source's active call; other numbers are inactive results; · = no result given; ! = a repeat was not active. Sampled rows, rich in hits. Any-hit rate of the full collection: about 3.5%. Rule as the data show it: active = inhibition above about 50%; inactive = the rest.

SMILES	mHTT-CaM PPI inh	Pf apPOL inh
c1ccc(N=C2C(Nc3ccccc3)=Nc3ccccc32)cc1	63*	0
CCC(C)NC(=O)C1CCN(c2nc3cccnc3s2)CC1 (stereo not given)	-7	4
Cc1nc2nc(SCC(=O)NCCC(C)C)nn2c(C)c1Cc1ccccc1	12	-5
O=C(CCc1nnc(-c2ccc(F)c(F)c2)[nH]c1=O)NC1CC1	4	2
O=C(O)CCCCCN1C(=O)C(=Cc2ccc3c(c2)OCO3)SC1=S	52*	14
CCC(=O)Nc1nc(C)c(-c2csc(Nc3ccccn3)n2)s1	41	0
CCOC(=O)CSC(=S)Nc1c(C)cc(C)cc1C	·	8
Cc1ccc(C)c(N=Cc2cccc([N+](=O)[O-])c2)c1	1	6
COc1cccc(CN2CCc3c(cc(C(=O)Nc4cc(C)ccc4OC)n3C)C2)c1	86*	-5
CC(C)C(=O)N1CCc2ccc(NS(=O)(=O)Cc3ccc(Cl)cc3)cc2C1	-1	94*
O=C(/C=C/c1cccc([N+](=O)[O-])c1)Nc1ccccn1	2	-4
COc1ccc(NC(=O)N2CCn3cccc3C2Cc2ccccc2)cc1OC (stereo not given)	59*	2
O=C1C(Nc2ccc(Br)cc2)=C(n2nnc3ccccc32)C(=O)c2ccccc21	-3	-4
CCN(CC)S(=O)(=O)c1ccc(Cl)c(C(=O)Nc2cccc(C(=O)O)c2)c1	-5	5
NS(=O)(=O)c1ccc(CNC(=O)Cc2csc(NC(=O)c3cccs3)n2)cc1	0	-7
Cc1cc(C)nc(N=C(N)N(C)C2CCCCC2)n1	0	-3
CCC(Sc1nnnn1C)C(=O)Nc1ccc(Br)cc1 (stereo not given)	-1	-3
COc1ccc(C2C=C(c3ccc(Br)s3)Nc3ncnn32)cc1OC (stereo not given)	57*	-6
CCc1ccc(C(=O)N2CCCC(c3cccc(C(=O)NC(C)C)c3)C2)cc1 (stereo not given)	-2	-2
Cc1ccccc1-n1nc2c(c1NC(=O)c1ccccc1[N+](=O)[O-])CSC2	32	-6
COc1cc(/C=C2/C(=O)N(c3ccc(C)cc3)N=C2C)c([N+](=O)[O-])cc1OC	49	-7
COc1ccccc1N1CCN(Cc2ccc(Br)o2)CC1	0	85*
O=C(CCn1c(N2CCCCC2)nc2ccccc2c1=O)NCc1ccccc1	-6	-1
O=C(NCc1ccccc1)N1CCOc2ccc(Cl)cc21	-17	-1
CC(C)N1C/C(=C\c2cccs2)C(=O)/C(=C/c2cccs2)C1	54*!	5
SMILES	mHTT-CaM PPI inh	Pf apPOL inh
O=C(NCCc1ccccc1)N1CCC2(CC1)Nc1cc(F)ccc1-n1cccc12	56*	-4
Fc1ccc(C2=CC(c3ccccc3OC(F)F)n3ncnc3N2)cc1 (stereo not given)	10	-6
CCOc1ccccc1NC(=O)c1c(NCc2ccccn2)sc2c1CCCC2	30	-27
CC(CCc1ccccc1)NC(=O)c1csc(-c2ccncc2)n1 (stereo not given)	79*	-1
Nc1nonc1-c1nc2ccccc2n1CC(=O)Nc1ccccc1F	24	-3
Cc1cccc(-c2nc3n(n2)C(c2ccc(O)cc2)C2=C(CC(C)(C)CC2=O)N3)c1 (stereo not given)	7	-2
COc1cc(NC(=O)c2ccccc2)c(Cl)cc1NC(=O)c1cccs1	0	-5
COc1ccccc1N1CCN(C(=O)c2snc(C(=O)NC(C)C)c2N)CC1	4	0
O=C(Nc1ccccc1F)c1cnc(-c2ccccc2)nc1-c1ccncc1	-12	-2
Cc1ccc(S(=O)(=O)N=C2C=C(Nc3cccc(C(=O)O)c3)C(=O)c3ccccc32)cc1	62*	4
CC(C)(C)C(=O)N1CC(c2nc(-c3ccc(F)cc3)no2)C2(CCOCC2)C1 (stereo not given)	0	-7
O=[N+]([O-])c1ccc2[nH]c3c(c2c1)CCCC3NC1CCN(CCc2ccccc2)CC1 (stereo not given)	100*	-1
Cc1cccc(CNC(=O)c2nn(C)c3c2CN(C(=O)COc2ccc(F)cc2)CC3)c1	63*	-3
c1ccc(C2=NN3C(C2)c2ccccc2OC3c2ccc3c(c2)OCO3)cc1 (stereo not given)	5	-1
COc1cccc2ccc(C=C3Oc4cc(O)ccc4C3=O)nc12	17	62*
CCCCC(=O)NC(c1ccco1)c1cc(Cl)c2cccnc2c1O (stereo not given)	66*	-1
Oc1ccc(CNc2ccc3cn[nH]c3c2)cc1	10	-4
COC(=O)C1=NN(c2cccc(C(F)(F)F)c2)C(=O)C1	·	-3
Cc1ncc(CO)c2cc(C(=O)Nc3ccccc3F)c(=O)oc12	-1	-3
Cc1cc(NC(=O)c2cc(C)n3nccc3n2)ccc1F	-7	-6
Oc1ccccc1C=NNc1nc2c(Cl)cc(Cl)cc2s1	·	0
COc1ccccc1-c1nc(C2CCCN(C(=O)c3cccc(C)c3)C2)no1 (stereo not given)	-9	-4
COc1ccc(OC)c(NC(=O)N2CCOc3ccc(C)cc32)c1	42	-6
COc1ccc(NC(=O)c2ccccc2C(F)(F)F)cc1OC1CCCC1	·	-8
O=[N+]([O-])c1ccc(N2CCCC2)cc1N1CCN(Cc2ccccc2)CC1	53*	-4
SMILES	mHTT-CaM PPI inh	Pf apPOL inh
O=C(NCCc1c[nH]c2ccccc12)c1csc(NS(=O)(=O)c2cccs2)n1	-10	-13
COc1nccnc1N1CCC(NC(=O)COc2ccc(C)cc2)C1 (stereo not given)	3	-2
O=C(CCc1conc1-c1ccccc1)N1CCC(N2CCCCC2)CC1	6	-5
O=C(CN1C(=O)/C(=C/c2ccccc2F)Sc2ccccc21)N1CCCCC1	-4	1
COc1ccc2[nH]c3c(c2c1)CC(C)NC3=O (stereo not given)	1	-3
Cc1ccc(NC(=O)N2CCCC2c2nc(-c3cccc(C)c3)no2)cc1 (stereo not given)	1	-5
COc1cc(-c2nc3n(n2)C(c2ccccc2)C2=C(CCCC2=O)N3)cc(OC)c1OC (stereo not given)	52*	-3
Cc1ccc(CNC(=O)C2=C3CCCN3c3ccc(F)cc3S2(=O)=O)cc1	-8	-5
O=C(CN1C(=O)C(c2ccccc2)=NC12CCCC2)Nc1ccc(F)c(F)c1	5	-10
O=C1c2ccccc2-c2onc3ccc(Cl)c1c23	30	-4
O=C(NC(Nc1ccc(I)cc1)C(Cl)(Cl)Cl)c1cccs1 (stereo not given)	84*	-3
Cc1ccc(CNC(=O)C2CCc3sc(C(=O)N4CCCCCC4)cc3C2)o1 (stereo not given)	11	4
O=C(c1cc(F)ccc1F)N1CCC(CCOCc2ccc(F)cc2)CC1	-21	-8
CCc1ccc(O)c(N=Cc2cc(I)ccc2O)c1	54*	14
CC1(C)OC(=O)C(=Cc2ccc(I)o2)C(=O)O1	23	-2
O=c1nc2s/c(=C\c3cccc(Cl)c3)c(=O)n2nc1Cc1ccccc1	-4	9
